PubChem BioAssay (NCI)
Compounds without any hit were thinned out: in the full panel of roughly 83,000, 20% have a hit.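 48-hour exposure, single concentration, 96-well plates; percent growth endpoint where 0 means no net growth. Active: below 10.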 A number with no mark means an inactive call. The source made the active and inactive calls.

Experiments:
Test in all cases: NCI-60 one-dose screen, 48 h (100 = growth as untreated, 0 = no growth, -100 = all killed)
Settings in all cases: 10 µM unless noted
[1] = test system: HCT-15 colon
[2] = test system: HT29 colon
[3] = test system: SNB-75 CNS
[4] = test system: SNB-19 CNS
[5] = test system: U251 CNS
[6] = test system: PC-3 prostate
[7] = test system: SK-MEL-5 melanoma
[8] = test system: UACC-62 melanoma
[9] = test system: LOX IMVI melanoma
[10] = test system: SK-MEL-28 melanoma
[11] = test system: SK-MEL-2 melanoma
[12] = test system: EKVX NSCLC
[13] = test system: SN12C renal
[14] = test system: UO-31 renal
[15] = test system: TK-10 renal
[16] = test system: ACHN renal
[17] = test system: A498 renal
[18] = test system: CCRF-CEM leukemia
[19] = test system: MOLT-4 leukemia

| SMILES | growth [1] [%] | growth [2] | growth [3] [%] | growth [4] [%] | growth [5] [%] | growth [6] [%] | growth [7] | growth [8] | growth [9] | growth [10] | growth [11] | growth [12] [%] | growth [13] [%] | growth [14] | growth [15] [%] | growth [16] | growth [17] | growth [18] [%] | growth [19] |
| --- | --- | --- | --- | --- | --- | --- | --- | --- | --- | --- | --- | --- | --- | --- | --- | --- | --- | --- | --- |
| CCC1CN2C(=N1)c1ccccc1-c1cc(Cl)ccc12 (stereo unspecified) | 18.3 | 5.27% (active) | 42.6 | 26.2 | 14.8 | 21.6 | -5.14% (active) | 3.38% (active) | 2.76% (active) | 70.7% | -14.9% (active) | 22.9 | 18.5 | -43% (active) | 34.7 | 2.38% (active) | 56.9% | 13.4 | -24.8% (active) |
| CC1(C)N=C(N)N=C(N)N1c1ccc(F)c(C(F)(F)F)c1 | 45.8 | 19.3% | 59 | 44 | 47.2 | 34.3 | 22.8% | 24.3% | 21.4% | 97.8% | 54.4% | 65.2 | 47.4 | 41.8% | 65.5 | 36% | 93.1% | 20.8 |  |
| C[C@H]1C=C(C[C@@H](O)CC#CC#CCCCCC[C@@H](O)[C@H]2CCC(=O)O2)C(=O)O1 | 110 | 99.1% | 118 | 102 | 99.4 | 111 | 99.8% | 95.1% | 92.6% | 123% | 118% | 96.7 | 105 | 81.2% | 115 | 103% | 107% | 106 | 114% |
| COc1cc(/C=C/C(=O)c2c(C)n([O-])c3cc(C)c(C)cc3[n+]2=O)cc(OC)c1OC | 51.7 | 70.6% | 50.5 | 60.5 | 45.8 | 59.6 | 59% | 64% | 51.7% | 72.9% | 69.6% | 79.2 | 72.8 | 14.2% | 77 | 69.2% | 41.8% | 38 | 44.3% |
| COc1cc(NC(=O)c2cc(OC)c3ccn(C)c3c2)cc2c1C[C@]1(C)CC[C@@H](O)C(C)(C)[C@H]1O2 | 58.1 | 61.7% | 42.2 | 72.9 | 43.1 | 41.7 | 42% | 53.5% | 19.9% | 36.9% | 31.1% | 65.2 | 86.6 | 2.9% (active) | 90 | 36.6% | 1.9% (active) | 19.6 | 6.92% (active) |
| c1nc(SC2=NCCN2)c2[nH]cnc2n1 | 57.8 | 35.3% | 52.7 | 103 | 79.4 | 57.5 | 79.1% | 19.1% | 6.53% (active) | 95.4% | 38.8% | 88.7 | 78.7 | 40.6% | 22.6 | 54.2% | 92.8% | 31.3 | 16% |
| CN1CCN(CC(O)COc2c(Br)c(Br)c(Br)c3c2OC(C)(C)C3)CC1 (stereo unspecified) | 28.7 | -12.8% (active) | 90.7 | 92.7 | 56.4 | 53 | -86% (active) | -59.5% (active) | 4.05% (active) | -89.2% (active) | 38.5% | 87.7 | 92.5 | -14.8% (active) | 74.1 | 77.9% | 58.1% | 15.6 | 18.3% |
| O=[N+]([O-])c1ccc(NS(=O)(=O)c2ccccc2)c2ccccc12 | 46.8 | 57.5% | 42.5 | 48.4 | 37.5 | 53.2 | 0.136% (active) | 22.7% | 43.8% | 37.5% | 12.1% | 38.2 | 44.5 | 25.5% | 53.1 | 63.6% | 35.9% | 40.3 | 38% |
